This passage reports inhibition results from PubChem BioAssay AID652257 (The Scripps Research Institute Molecular Screening Center, 2013).

A word on the inhibition: it is the drop in the measured response relative to a control, in per cent.

The campaign covered roughly 370,000 compounds. About 4,800 (1.3%) were called active. The sample holds actives, similar compounds and a random draw of the others, so the mix is not that of the screen. Unmarked numbers belong to inactive results.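 How the source made its calls: active means inhibition above about 21% made by adding two undisclosed values (limit read from the data); inactive means the rest.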

Sequence of Protein arginine N-methyltransferase 1 (Homo sapiens) (Q99873 whole entry, looked up): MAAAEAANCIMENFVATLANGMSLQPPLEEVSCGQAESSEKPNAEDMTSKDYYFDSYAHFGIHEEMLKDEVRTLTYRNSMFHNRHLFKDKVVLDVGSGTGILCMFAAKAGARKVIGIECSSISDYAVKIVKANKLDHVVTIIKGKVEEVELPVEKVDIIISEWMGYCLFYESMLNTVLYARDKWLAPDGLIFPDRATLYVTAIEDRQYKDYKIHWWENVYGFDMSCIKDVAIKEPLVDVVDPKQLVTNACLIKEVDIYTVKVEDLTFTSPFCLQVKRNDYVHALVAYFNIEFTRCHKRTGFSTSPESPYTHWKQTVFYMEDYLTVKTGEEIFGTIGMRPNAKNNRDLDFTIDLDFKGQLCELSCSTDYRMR

The assay concerns the target Protein arginine N-methyltransferase 1 (Homo sapiens) (UniProt Q99873). In words: human PRMT1 activity-probe blockers – biochemical, fluorescence polarization, primary screen (AID 652257). To be noted: recombinant PRMT1, activity-based probe fluorescence polarization; at 2.79 µM; active compounds read high. (In general: Fluorescence polarisation rises when a labelled molecule tumbles more slowly, as on binding a larger partner.)
`CC(=O)Oc1ccc(C(C)=O)c2c1OCCO2`: the inhibition was -0.56%.
Take `Cc1ccc(CNC(=O)CCS(=O)(=O)c2ccc3c(c2)CC(C)N3C(=O)C2CC2)o1` (centres undefined): the inhibition is 35.6% (active).
`O=C(C1CCN(S(=O)(=O)c2ccccc2)CC1)N1CCN(C2CCCCC2)CC1`: the inhibition is -0.34%.
The value for `COc1ccc(C(C)NC(=S)NC2CCCCC2)cc1OC` (centres undefined) was -2.42%; that for `O=C(Nc1cccc(S(=O)(=O)N2CCOCC2)c1)C12CC3CC(CC(C3)C1)C2` was 2.62%.
Turning to `CC(C)(C)C(=O)NCCCNc1ccc([N+](=O)[O-])cc1`, the inhibition was 9.07%.
With `CCOC(=O)C1(Cc2cccc(OC)c2)CCCN(C(=O)CCSC)C1` (centres undefined), the inhibition is 2.68%.
Take `O=C(CSc1nc2ccccc2nc1N1CCCCC1)N1CCN(S(=O)(=O)c2cccc([N+](=O)[O-])c2)CC1`: the inhibition was 0.86%.
Regarding `Cc1ccc(S(=O)(=O)N2CCN(C(=O)c3ccccc3-c3nc4ccccc4s3)CC2)c(C)c1`, the inhibition is 6.86%.
Under `O=S(=O)(c1ccc(SCc2ccccc2)nc1)N1CCCCCC1` stands -2.5%; under `CCN1CCN(C(=O)N[C@@H](C(=O)N[C@@H]2C(=O)N3C(C(=O)O)=C(CSc4nnnn4C)CS[C@H]23)c2ccc(O)cc2)C(=O)C1=O`, 28.5% (active).
Regarding `O=C(Nc1ccc(F)cc1)c1cccnc1N1CCOCC1`, the inhibition was 0.36%.
Consider `C=CCSc1nnc(N2C(=O)C(O)=C(C(=O)c3ccco3)C2c2ccc(F)cc2)s1` (centres undefined), for which the inhibition was 14.8%.
For `COc1ccc(C2NC(=O)C(=O)/C2=C(\O)c2ccc(Cl)cc2)cc1OC` (centres undefined), the inhibition was 1.92%.
The value for `O=C(CSc1nc2c(c(=O)[nH]1)CCCC2)N1CCCCC1` was -3.61%; that for `COCCN(C(=O)c1ccco1)c1nnc(-c2ccc(OC)cc2)s1` was 1.28%.
Regarding `COc1cc2c(cc1OC)C(Cc1cc(OC)c(OC)cc1[N+](=O)[O-])=NCC2`, the inhibition is 8.89%.
Regarding `Cc1ccc(CSCC(N)C(=O)O)cc1` (centres undefined), the inhibition is 0.39%.
On to `CCOc1ccc(N(CC(=O)NCCc2ccc(F)cc2)S(=O)(=O)c2ccccc2)cc1`, for which the inhibition is 1.75%.
As for `COCCNC(=S)Nc1cc(S(=O)(=O)N2CCOCC2)ccc1N1CCCCC1`, the inhibition was 29.6% (active).
`Nc1c(C(=O)c2cccs2)sc2nsc(SCCN3CCCCC3)c12`: the inhibition was 25.1% (active).
Take `CCN(CC)CCCC(C)n1c2nc(=O)[nH]c(=O)c-2nc2cc(Cl)ccc21` (centres undefined): the inhibition was 161% (active).
Take `O=[N+]([O-])c1ccc(NC(=S)N2CCN(c3ccccn3)CC2)cc1`: the inhibition is -0.91%.
Under `COC(=O)Nc1nc2ccc(C(=O)C3CC3)cc2[nH]1` stands -5.37%; under `O=S(=O)(NC1CC1)c1ccc2c3c(cccc13)CC2`, -2.46%.
For `Cc1cccc(C)c1NC(=O)C(c1cccc(F)c1)N1CCN(C)CC1` (centres undefined), the inhibition was -4.4%.
With `O=C(OC12CCCN(C1)/C(=C/c1ccccc1)C2)c1ccco1` (centres undefined), the inhibition was -3.75%.
Turning to `CN1c2ccc(C=O)c3c(C=O)ccc(c23)N(C)C1(C)C`, the inhibition was 68.8% (active).
The value for `COc1cccc(NC(=O)CN(C)C(=O)c2cc(Cl)nc3ccccc23)c1` was -4.52%.
The value for `O=C(Nc1cccc(Cl)c1)OC1CC2CC1[C@H]1CCCCN1[C@H]2Cc1ccccc1` (some centres undefined) was 1.47%.
In the case of `Nc1ccc2[nH]c(=S)sc2c1`, the inhibition was 28.3% (active).
Take `C=CS(=O)c1sc(Cl)c(N2CCOCC2)c1[N+](=O)[O-]` (centres undefined): the inhibition is 73.1% (active).
For the compound `NC(=O)c1ncn([C@@H]2O[C@H](CNCc3cnc(N4CCOCC4)s3)[C@@H](O)[C@H]2O)n1`, the inhibition is -0.65%.
Regarding `Cc1sc(NC(=S)NC(=O)c2cccs2)nc1-c1ccc(CC(C)C)cc1`, the inhibition was -4.11%.
Turning to `CC(=O)NC(CC(=O)O)c1ccc(F)cc1` (centres undefined), the inhibition is 0.13%.
Under `Cc1cccc(NC(=O)c2sc3nc(N4CCOCC4)c4c(c3c2N)CCCC4)c1` stands 33% (active); under `CC(C)n1c(-c2ccncc2)n[nH]c1=S`, -2.82%; under `Nc1scc[n+]1Cc1cccc2cccnc12`, -6.71%.
The value for `O=S(=O)(c1ccccc1)N1CCC(c2nc3ccccc3o2)CC1` was -3.15%.
Under `COc1ccc(CN2C(=O)CC(Cc3ccc(C)cc3)C2=O)cc1OC` (centres undefined) stands 2.37%.
Consider `COc1ccc(-n2c(SCC(=O)Nc3ccc4c(c3)OCCO4)nnc2-c2ccc(Cl)cc2)cc1`, for which the inhibition was -2.7%.
As to `CCCCNC(=O)C[C@@H]1C(=O)N(CCc2ccc(Cl)cc2)C2=CCCC[C@]21C(=O)OCC`, the inhibition is -4.44%.
Take `CC(=O)Nc1ccc(N2C(=O)CC(Sc3nccc(C)n3)C2=O)cc1` (centres undefined): the inhibition is 15.5%.
In the case of `Cc1ccc(CN2CCCCC(NC(=O)C3CCCCC3)C2=O)cc1` (centres undefined), the inhibition is -3.29%.
Consider `Cc1ccc2c(c1)c1ncnc(N3CCc4ccccc4C3)c1n2C`, for which the inhibition is -0.03%.
For the compound `CC(=O)N1CCN(C(=O)c2cc(-c3ccc(C)o3)nc3ccccc23)CC1`, the inhibition is 32.5% (active).
With `CC(C)OC(=O)c1cc(NC(=O)C2C3CCC(O3)C2C(=O)O)cc(C(=O)OC(C)C)c1` (centres undefined), the inhibition was -2.71%.
Turning to `O=C1Nc2ccccc2C1=NN=Cc1ccco1`, the inhibition was -4.47%.
As to `Cc1c(NS(=O)(=O)c2cccc(C(=O)Nc3ccc(SC(F)F)cc3)c2)c(=O)n(-c2ccccc2)n1C`, the inhibition was 21.1% (active).
The value for `O=C(COc1ccc([N+](=O)[O-])cc1Cl)Nc1ccc2[nH]c(=O)[nH]c2c1` was 1.93%.
For the compound `C=CCOC/C=C/C#CCN(CC=C)Cc1ccc(OC)cc1OC`, the inhibition was -0.66%.
`O=S(=O)(c1ccc2c(c1)OCCCO2)N1CCN(S(=O)(=O)c2c(F)cccc2F)CC1`: the inhibition is -4.09%.
Take `COc1cc(NC(=O)C2=CC(c3ccco3)=NS(=O)(=O)N2C)cc(OC)c1OC`: the inhibition was 1.92%.
The value for `N#CCC(=O)N/N=C/c1ccc(SCC(=O)Nc2ccccc2)o1` was 4.99%.
